The nature of test [1]: qHTS assay to identify small molecule agonists of the androgen receptor (AR) signaling pathway in the presence of an antagonist - cell viability counter screen (AID 1259379). Further: nearly all actives have a fitted effect of over 25% in size. Further: potency means the concentration at half of the fitted maximal effect. The method, boiled down:
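Seed MDA-kb2 at 3,000 cells/well; incubate 5 hr, 37C, 0% CO2. Add nilutamide to 3.0uM final, then pin compounds at 15 concentrations. Incubate 16 hr. Add CellTiter-Fluor at 15 hr, read fluorescence after 1 hr.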

Test [2] can be described thus: qHTS assay to identify small molecule agonists of the estrogen receptor beta (ER-beta) signaling pathway - cell viability counter screen (AID 1259380). Further: nearly all actives have a fitted effect of over 30% in size. Further: potency means the concentration at half of the fitted maximal effect. The method, boiled down:
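CellTiter-Glo read, 30 min RT, same wells as bla assay; cells ER-beta-UAS-bla HEK293T; 16 hr compound, 37C; medium 2% charcoal-stripped FBS.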
Background: qHTS replaces the single test concentration by a dilution series.

Test [3] addresses Estrogen receptor (Homo sapiens) (UniProt P03372). Put plainly: qHTS assay to identify small molecule agonists of the estrogen receptor alpha (ER-alpha) signaling pathway in the presence of an antagonist (AID 1259383; calls by dose curve; further: top concentration of the series differs between compounds; nearly all actives have a fitted effect of over 15% in size). Put shortly: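 Stably transfected VM7Luc4E2 reporter cells, kept 5 days in charcoal-stripped serum, received ICI-182,780 at 10.0nM final before compound addition. Following 22hr incubation at 37C and 5% CO2, luciferase signal was read by luminescence.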

A short description of test [4]: qHTS assay to identify small molecule agonists or antagonists of the thyroid stimulating hormone receptor (TSHR) signaling pathway - wild type cell line counter screen (AID 1259384; calls by dose curve). The method, boiled down: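 Wild-type Hek293 cells, 800/well, 18 h at 37C, then compound with Ro20-1724 for 30 min RT. cAMP by HTRF (cAMP-d2/anti-cAMP cryptate), 1 h RT, fluorescence read. 15 concentrations, triplicates.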

The target of test [5] is Thyrotropin receptor (Homo sapiens) (UniProt P16473). The test is described as follows: qHTS assay to identify small molecule antagonists of the thyroid stimulating hormone receptor (TSHR) signaling pathway (AID 1259385; calls by dose curve; further: nearly all actives have a fitted effect of over 20% in size). Put shortly:
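TSHR-HEK293 cells (800/well) plated 18 h, then compounds with Ro20-1724 and TSH at 1.5 ng/mL final, 30 min at room temperature. cAMP quantified by HTRF (cAMP-d2/anti-cAMP-cryptate, 1 h); 15 concentrations in triplicate.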

A short description of test [6]: qHTS assay to identify small molecule agonists of the estrogen receptor alpha (ER-alpha) signaling pathway in the presence of an antagonist - cell viability counter screen (AID 1259386).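 Further: cells exposed to compounds for 22 h at 37 °C before the viability read; nearly all actives have a fitted effect of over 30% in size.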 Further: potency means the concentration at half of the fitted maximal effect. Put shortly: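 Viability counter screen using VM7Luc4E2 (full-length ER-alpha, four ERE-luciferase). The cells were treated with compounds alongside ICI-182,780 10.0nM for 22hr, and live-cell protease fluorescence was quantified with CellTiter-Fluor.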

Test [7] deals with Progesterone receptor (Homo sapiens) (UniProt P06401). The test is described as follows: qHTS assay to identify small molecule agonists of the progesterone receptor (PR) signaling pathway (AID 1346784; calls by dose curve; further: nearly all actives have a fitted effect of over 30% in size). The method, boiled down: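 Using charcoal-stripped serum (2%) to limit endogenous steroids, PR-UAS-bla HEK 293T cells received compounds for 16 hr at 37C after 6 hr plating; beta-lactamase FRET fluorescence was recorded following 2 hr substrate loading at room temperature.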

Test [8] can be described thus: qHTS assay to identify small molecule antagonists of the progesterone receptor (PR) signaling pathway - cell viability counter screen (AID 1346798). Further: series mostly up to about 92 µM; nearly all actives have a fitted effect of over 50% in size. The method, boiled down:
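ATP content as viability readout: CellTiter-Glo luminescence, 30 min room temperature, in PR-UAS-bla HEK293T cells after 16 hr compound/R5020 treatment at 37C and 5% CO2.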

Test [9] is described as follows: qHTS assay to identify small molecule antagonists of the TGF-beta/Smad signaling pathway - cell viability counter screen (AID 1346824). Further: nearly all actives have a fitted effect of over 50% in size. The method, boiled down:
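SBE-bla HEK 293T cells, incubated overnight, then compound plus 0.25 ng/mL TGF-beta1 (stock added) for 5 hr at 37 C. Viability was read in the same wells by CellTiter-Glo luminescence after 30 min at room temperature.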

Test [10] is described as follows: qHTS assay to identify small molecule agonists of the TGF-beta/Smad signaling pathway - cell viability counter screen (AID 1346829). Further: top concentration of the series differs between compounds; nearly all actives have a fitted effect of over 45% in size. Put shortly:
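HEK 293T SBE-bla line, 5 hr compound exposure at 37 C, multiplexed CellTiter-Glo viability read by luminescence.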

Test [11] can be described thus: qHTS assay to identify small molecule agonists of the TGF-beta/Smad signaling pathway (AID 1346859; active means well fitted activation curve with a large enough effect in the signal ratio in the repeat runs, not every such curve was filed as active; the % refers to the signal ratio; further: series mostly up to about 77 µM). The method, boiled down: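 Stable Smad binding element-beta-lactamase HEK 293T cells; 5 hr compound exposure at 37 C under 5% CO2; 2 hr room-temperature substrate step; fluorescence excited at 405 nm, collected at 460 nm and 530 nm.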
The target in test [12] is Thyrotropin-releasing hormone receptor (Homo sapiens) (UniProt P34981). The test is described as follows: qHTS assay to identify small molecule antagonists of the thyrotropin-releasing hormone receptor (TRHR) signaling pathway (AID 1346877; active means well fitted inhibition curve with a large enough effect in the repeat runs, not every such curve was filed as active; further: series mostly up to about 51 µM). Put shortly: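 Following an 18 h incubation at 37 °C and a 2 h calcium dye load, TRHR-HEK293 cells were exposed to compound (5 min, room temperature) and challenged with TRH, 1 nM final.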

For test [13] the target is unchanged. Put plainly: qHTS assay to identify small molecule agonists of the thyrotropin-releasing hormone receptor (TRHR) signaling pathway (AID 1346891; calls by dose curve;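 further: HEK293 cells expressing TRHR with calcium dye readout; series mostly up to about 58 µM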). Put shortly: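 In 1536-format, 1500 TRHR-Hek293 cells per well grew 18 h, took up calcium dye for 2 h at 37 °C, received compound, and were read kinetically; 15-point titrations, triplicates.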
A short description of test [14]: qHTS assay to identify small molecule antagonists of the estrogen receptor beta (ER-beta) signaling pathway - cell viability counter screen (AID 1259382).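 Further: HEK293T cells carrying ER-beta-UAS-bla reporter stimulated with estradiol; series mostly up to about 92 µM; nearly all actives have a fitted effect of over 55% in size.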 Put shortly: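 In this multiplexed counter screen, cells were seeded at 2,000 per well in medium with 2% charcoal-stripped FBS and incubated 6 hr before compound and 1nM final E2 were added. Sixteen hours later, ATP-based luminescence reported viability.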

The target of test [15] is Progesterone receptor (Homo sapiens) (UniProt P06401). Put plainly: qHTS assay to identify small molecule antagonists of the progesterone receptor (PR) signaling pathway (AID 1346795; active means well fitted inhibition curve with a large enough effect in the signal ratio in the repeat runs, not every such curve was filed as active; the % refers to the signal ratio; further: potency means the concentration at half of the fitted maximal effect). Put shortly:
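Inhibition of R5020-induced (1 nM final) beta-lactamase reporter signal in PR-UAS-bla HEK293T cells was scored by FRET fluorescence after overnight (16 hr) compound treatment.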

Test [16] is described as follows: qHTS assay to identify small molecule agonists of the progesterone receptor (PR) signaling pathway - cell viability counter screen (AID 1346799; calls by dose curve; further: nearly all actives have a fitted effect of over 45% in size). Put shortly:
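Cytotoxicity in PR-bla HEK293T cells: 16 h compound, 37C; CellTiter-Glo added post-FRET read; luminescence after 30 min RT.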

Test [17] is described as follows: Human pregnane X receptor (PXR) small molecule agonists, qHTS cell viability counter screen (AID 1346977). Further: nearly all actives have a fitted effect of over 50% in size. Further: potency means the concentration at half of the fitted maximal effect. Put shortly: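 Readout is CellTiter-Fluor fluorescence from PXR-Luc HepG2 cells. Plated cells rested 5hr, then were treated with compounds for 24hr at 37C and 5% CO2, with reagent present during the last hour.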
Test [18] has as its target Androgen receptor (Homo sapiens) (UniProt P10275). Put plainly: qHTS assay to identify small molecule agonists of the androgen receptor (AR) signaling pathway in the presence of an antagonist (AID 1259381; calls by dose curve; further: nearly all actives have a fitted effect of over 15% in size). The method, boiled down:
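Test compounds at 15 concentrations were incubated for 16hr with MDA-kb2 reporter cells in presence of 3.0uM nilutamide (final). Signal: ONE-Glo luciferase luminescence.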

“And” between values parts separate entries of the source, which are not always exact repeats. Equal values may be shown once. Inconclusive results are not listed. The source made the active and inactive calls. Unless noted, the call rests on the fitted dose curve; in most records, active means well fitted curve in the direction sought with a large enough effect in the repeat runs; inconclusive means weak or mixed curves; inactive means no such curve, though single readings can be large; an effect the other way counts as inactive or inconclusive.

Androgen receptor (Homo sapiens), sequence (P10275 whole entry, looked up): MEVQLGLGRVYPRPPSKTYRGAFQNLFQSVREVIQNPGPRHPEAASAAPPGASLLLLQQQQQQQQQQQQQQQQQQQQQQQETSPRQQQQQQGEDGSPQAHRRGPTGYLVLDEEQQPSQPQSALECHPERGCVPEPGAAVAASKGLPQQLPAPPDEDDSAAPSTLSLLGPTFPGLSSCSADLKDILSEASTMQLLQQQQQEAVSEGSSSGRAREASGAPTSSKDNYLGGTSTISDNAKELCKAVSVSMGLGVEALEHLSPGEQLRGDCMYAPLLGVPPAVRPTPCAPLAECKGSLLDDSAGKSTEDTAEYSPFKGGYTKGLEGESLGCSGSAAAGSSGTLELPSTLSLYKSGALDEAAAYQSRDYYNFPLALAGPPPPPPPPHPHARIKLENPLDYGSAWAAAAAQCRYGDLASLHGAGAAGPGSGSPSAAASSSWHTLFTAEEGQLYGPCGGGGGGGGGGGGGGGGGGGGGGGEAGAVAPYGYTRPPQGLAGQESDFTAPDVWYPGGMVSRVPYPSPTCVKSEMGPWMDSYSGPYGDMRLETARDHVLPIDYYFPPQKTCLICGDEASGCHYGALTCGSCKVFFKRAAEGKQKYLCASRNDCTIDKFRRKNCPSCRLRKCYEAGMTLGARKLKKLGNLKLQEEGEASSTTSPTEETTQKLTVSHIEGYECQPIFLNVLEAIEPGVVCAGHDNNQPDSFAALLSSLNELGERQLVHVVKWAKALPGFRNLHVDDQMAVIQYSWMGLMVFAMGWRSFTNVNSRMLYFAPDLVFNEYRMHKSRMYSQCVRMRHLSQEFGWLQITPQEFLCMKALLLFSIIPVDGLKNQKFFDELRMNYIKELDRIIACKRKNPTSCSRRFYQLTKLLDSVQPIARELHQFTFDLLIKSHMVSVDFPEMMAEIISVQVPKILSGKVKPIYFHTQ
Estrogen receptor (Homo sapiens), sequence (P03372 whole entry, looked up): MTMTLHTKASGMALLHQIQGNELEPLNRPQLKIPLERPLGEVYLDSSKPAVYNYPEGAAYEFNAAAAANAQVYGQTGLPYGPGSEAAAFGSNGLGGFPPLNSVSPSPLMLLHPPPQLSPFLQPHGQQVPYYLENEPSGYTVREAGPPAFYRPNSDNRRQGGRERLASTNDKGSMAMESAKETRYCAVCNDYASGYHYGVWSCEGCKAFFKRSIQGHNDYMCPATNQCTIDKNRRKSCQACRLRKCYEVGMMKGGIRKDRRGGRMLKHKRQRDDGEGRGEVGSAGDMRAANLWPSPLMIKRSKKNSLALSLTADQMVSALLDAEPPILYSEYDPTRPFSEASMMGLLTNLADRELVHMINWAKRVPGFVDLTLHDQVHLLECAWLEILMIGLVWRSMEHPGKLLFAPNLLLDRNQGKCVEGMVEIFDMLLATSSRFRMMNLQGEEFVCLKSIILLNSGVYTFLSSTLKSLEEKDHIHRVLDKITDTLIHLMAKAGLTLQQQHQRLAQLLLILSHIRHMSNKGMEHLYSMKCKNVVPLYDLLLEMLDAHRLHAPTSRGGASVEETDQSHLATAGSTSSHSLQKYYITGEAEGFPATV
Progesterone receptor (Homo sapiens), sequence (P06401 whole entry, looked up): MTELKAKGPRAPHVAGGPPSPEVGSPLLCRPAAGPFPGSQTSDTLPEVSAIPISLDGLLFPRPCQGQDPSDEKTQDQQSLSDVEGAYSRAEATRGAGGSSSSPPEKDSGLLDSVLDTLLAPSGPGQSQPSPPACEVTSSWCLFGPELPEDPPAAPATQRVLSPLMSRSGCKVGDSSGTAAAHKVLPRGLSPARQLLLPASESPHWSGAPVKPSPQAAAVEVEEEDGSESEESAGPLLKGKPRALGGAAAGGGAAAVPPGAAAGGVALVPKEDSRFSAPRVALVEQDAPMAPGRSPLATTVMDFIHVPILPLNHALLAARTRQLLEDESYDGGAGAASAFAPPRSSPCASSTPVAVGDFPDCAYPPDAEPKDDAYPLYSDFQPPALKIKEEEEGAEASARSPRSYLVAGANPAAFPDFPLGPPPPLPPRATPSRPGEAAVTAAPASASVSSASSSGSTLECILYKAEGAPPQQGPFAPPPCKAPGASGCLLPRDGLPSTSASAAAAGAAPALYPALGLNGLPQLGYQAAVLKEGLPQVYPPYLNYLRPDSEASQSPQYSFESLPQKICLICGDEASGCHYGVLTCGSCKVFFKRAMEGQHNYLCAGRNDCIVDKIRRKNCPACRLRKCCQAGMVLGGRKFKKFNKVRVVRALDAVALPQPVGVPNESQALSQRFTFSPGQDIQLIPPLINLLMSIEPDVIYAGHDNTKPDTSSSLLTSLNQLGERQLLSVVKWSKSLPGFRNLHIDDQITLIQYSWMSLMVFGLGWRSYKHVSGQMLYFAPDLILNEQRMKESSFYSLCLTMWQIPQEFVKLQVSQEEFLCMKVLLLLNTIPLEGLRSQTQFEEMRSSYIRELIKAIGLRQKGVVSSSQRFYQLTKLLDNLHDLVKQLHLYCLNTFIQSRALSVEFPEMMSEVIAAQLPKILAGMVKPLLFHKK
Thyrotropin-releasing hormone receptor (Homo sapiens), sequence (P34981 whole entry, looked up): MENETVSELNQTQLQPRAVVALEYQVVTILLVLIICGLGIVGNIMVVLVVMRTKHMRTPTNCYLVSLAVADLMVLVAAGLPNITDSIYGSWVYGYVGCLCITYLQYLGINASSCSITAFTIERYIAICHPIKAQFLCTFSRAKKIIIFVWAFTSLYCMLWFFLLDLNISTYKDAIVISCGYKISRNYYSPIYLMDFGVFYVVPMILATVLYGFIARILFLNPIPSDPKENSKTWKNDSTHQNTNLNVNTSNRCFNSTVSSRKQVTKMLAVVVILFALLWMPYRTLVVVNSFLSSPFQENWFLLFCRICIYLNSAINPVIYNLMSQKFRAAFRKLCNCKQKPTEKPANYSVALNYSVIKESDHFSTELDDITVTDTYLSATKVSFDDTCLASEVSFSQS
Thyrotropin receptor (Homo sapiens), sequence (P16473 whole entry, looked up): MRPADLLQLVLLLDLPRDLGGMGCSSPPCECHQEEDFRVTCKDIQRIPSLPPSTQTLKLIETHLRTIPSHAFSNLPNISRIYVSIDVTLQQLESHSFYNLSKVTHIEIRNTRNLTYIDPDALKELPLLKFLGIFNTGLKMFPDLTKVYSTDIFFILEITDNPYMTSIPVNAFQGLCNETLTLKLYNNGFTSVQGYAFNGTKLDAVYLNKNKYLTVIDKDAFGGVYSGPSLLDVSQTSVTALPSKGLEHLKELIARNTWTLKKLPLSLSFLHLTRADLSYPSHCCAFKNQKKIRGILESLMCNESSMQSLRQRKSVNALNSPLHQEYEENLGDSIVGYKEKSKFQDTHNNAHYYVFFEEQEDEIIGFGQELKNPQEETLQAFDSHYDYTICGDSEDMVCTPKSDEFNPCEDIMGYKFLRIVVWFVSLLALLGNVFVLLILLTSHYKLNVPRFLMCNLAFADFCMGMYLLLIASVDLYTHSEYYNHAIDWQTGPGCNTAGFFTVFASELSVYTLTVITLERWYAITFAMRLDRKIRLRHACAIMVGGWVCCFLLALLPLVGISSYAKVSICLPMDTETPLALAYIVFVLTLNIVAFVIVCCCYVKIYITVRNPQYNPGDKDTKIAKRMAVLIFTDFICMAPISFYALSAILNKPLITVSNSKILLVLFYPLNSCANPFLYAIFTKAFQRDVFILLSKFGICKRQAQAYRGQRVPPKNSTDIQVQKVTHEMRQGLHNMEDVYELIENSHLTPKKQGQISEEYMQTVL

As for `CCCCCCCCCCC[C@@H](C[C@@H]1OC(=O)[C@H]1CCCCCC)OC(=O)[C@H](CC(C)C)NC=O`, the Potency entry in [1], in [2], in test [3], in test [5], in test [6] and in test [7] was “inactive” in each case. The Potency entry in test [8], in test [9], in [10], in test [11] and in test [12] was “inactive” throughout. The result in test [4] and in test [13] was inactive.

Consider `CCC(C)[O-].CCC(C)[O-].CCOC(=O)/C=C(/C)[O-].[Al+3]`, for which the Potency result in test [1], in test [2], in test [14], in test [5], in [6] and in test [7] was “inactive” throughout. Further, the Potency entry in test [15], in [8], in test [16], in [9], in test [10] and in test [11] was “inactive” each time. Moreover, the Potency result in [17] was “inactive”. Further, the call in test [4] was inactive.

As to `CCCCCCOC(=O)C(C)CC` (stereo unspecified), the Potency result in test [1], in test [14], in [3], in test [5], in [6] and in [7] was “inactive” each time. In addition, the Potency entry in test [15], in test [16], in [9], in [10], in test [11] and in test [12] was “inactive” each time. The outcome in test [18], in [4] and in [13] was inactive.

Consider `CC(C)CCOC(=O)/C=C/c1ccccc1`, for which the Potency entry in test [1], in test [14], in test [3], in test [6], in test [7] and in test [15] was “inactive” throughout. The Potency entry in [8], in test [16], in test [9], in test [10], in test [11] and in test [12] was “inactive” in each case. Also, the compound was classed as inactive in test [4] and in test [13].

As for `Cc1c(C)c2c(c(C)c1OC(=O)c1cccnc1)CC[C@@](C)(CCC[C@H](C)CCC[C@H](C)CCCC(C)C)O2`, the Potency result in [1], in [2], in test [3], in test [5], in test [6] and in [7] was “inactive” throughout. The Potency result in [15], in [8], in [16], in test [9], in test [10] and in test [17] was “inactive” in each case. The compound was called inactive in test [4].

In the case of `Oc1c(I)cc(Cl)c2cccnc12`, the Potency is 48.5 µM (active) in [1]; 6.84 µM (active) and 7.5 µM (active) in [15]. Moreover, the result in test [18] and in test [13] was inactive. The Potency result in test [7], in [8], in test [16], in test [9], in test [10] and in test [11] was “inactive” in each case. The Potency result in [12] and in test [17] was “inactive” throughout.

Turning to `Cc1ccc(O)c(N)c1`, the Potency entry in [1], in [3], in test [8], in test [9], in test [10] and in [12] was “inactive” each time. In addition, the Potency in test [2] is 24.4 µM (active). The compound was called inactive in test [4] and in test [13].

As to `COc1cc(S(=O)(=O)O)c(C)cc1N=Nc1c(O)ccc2cc(S(=O)(=O)O)ccc12`, the figures for the Potency in test [1], in test [6] and in test [17] were 27.3 µM (active), 17.2 µM (active) and 15.4 µM (active), respectively. For the same compound, the Potency result in [2], in test [3], in test [7], in test [8], in [16] and in [9] was “inactive” throughout. Moreover, the Potency entry in test [10], in [11] and in [12] was “inactive” each time. Further, the outcome in test [13] was inactive.

For `CCCCC(CC)COC(=O)CCCCC(=O)OCc1ccccc1` (stereo unspecified), the Potency entry in test [1], in test [14], in test [3], in test [5], in test [6] and in [7] was “inactive” in each case. The Potency result in [15], in [8], in test [9], in test [10], in test [11] and in test [17] was “inactive” in each case. The compound was called inactive in test [4].

The record behind these values is PubChem BioAssay (Tox21).
